PubChem BioAssay (NCATS)
Where “and” joins values, the source holds several entries; their conditions need not be identical. Equal entries are not always repeated. A number with no mark means an inactive call. Results filed as inconclusive are left out. Calls of active or inactive are those of the source. Calls come from the whole dose curve; as a rule, active = well fitted curve in the direction sought with a large enough effect; inconclusive = small, poorly fitted or top-dose-only effect, or another doubt; inactive = no such curve, though single readings can be large; an effect the other way counts as inactive or inconclusive.

How the values were obtained:
[1] = target: Cytochrome P450 3A4 (Homo sapiens) (UniProt P08684); test: qHTS Assay for Activators of Cytochrome P450 3A4 (AID 885); note: nearly all actives have a fitted effect of over 65% in size
Procedure, shortened: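 Luminescent readout of luciferin formed from 25 uM Luciferin-PPXE (KM level) by 20 nM CYP3A4 in 200 mM KPO4, with 60 min NADPH-driven reaction at room temperature after 10 min compound exposure. Ketoconazole (57 uM) defined 100% inhibition.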

[2] = target: Cytochrome P450 2D6 (Homo sapiens) (UniProt P10635); test: qHTS Assay for Inhibitors and Substrates of Cytochrome P450 2D6 (AID 891); note: nearly all actives have a fitted effect of over 60% in size; note: potency is the fitted concentration of half-maximal effect
Procedure, shortened: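 Luminescent read-out of luciferin formed by 5 nM human CYP2D6 demethylating 30 uM Luciferin-ME EGE (Km level) over 60 min at room temperature after NADPH regeneration addition. Data normalized to full inhibition by 1.43 uM quinidine.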

[3] = target: Cytochrome P450 2C19 (Homo sapiens) (UniProt P33261); test: qHTS Assay for Inhibitors and Substrates of Cytochrome P450 2C19 (AID 899); note: % is set by controls: 0 for no effect and ±100 for the full control effect; nearly all actives have a fitted effect of over 60% in size
Procedure, shortened: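 Luminescent read-out of luciferin formed from Luciferin-H EGE (10uM, equal to KM). Enzyme 5nM in 50mM KPO4; compound added, 10 min at 37C, then NADPH regenerating system for 60 min at 37C. Full inhibition defined by 57uM ketoconazole.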

Cytochrome P450 3A4 (Homo sapiens), sequence (P08684 whole entry, looked up): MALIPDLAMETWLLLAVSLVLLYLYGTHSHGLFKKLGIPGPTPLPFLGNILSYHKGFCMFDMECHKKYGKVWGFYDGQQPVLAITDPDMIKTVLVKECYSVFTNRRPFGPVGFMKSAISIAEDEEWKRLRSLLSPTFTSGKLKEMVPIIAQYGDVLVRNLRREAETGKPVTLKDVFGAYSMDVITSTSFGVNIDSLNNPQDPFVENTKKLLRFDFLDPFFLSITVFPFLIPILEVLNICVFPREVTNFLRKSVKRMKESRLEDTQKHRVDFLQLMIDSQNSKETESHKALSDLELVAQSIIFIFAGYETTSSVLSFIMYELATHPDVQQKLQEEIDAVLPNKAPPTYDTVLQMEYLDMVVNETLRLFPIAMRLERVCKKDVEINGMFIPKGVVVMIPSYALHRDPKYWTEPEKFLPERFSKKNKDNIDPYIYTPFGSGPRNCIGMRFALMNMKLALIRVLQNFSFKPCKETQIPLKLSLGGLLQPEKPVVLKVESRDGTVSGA
Cytochrome P450 2D6 (Homo sapiens), sequence (P10635 whole entry, looked up): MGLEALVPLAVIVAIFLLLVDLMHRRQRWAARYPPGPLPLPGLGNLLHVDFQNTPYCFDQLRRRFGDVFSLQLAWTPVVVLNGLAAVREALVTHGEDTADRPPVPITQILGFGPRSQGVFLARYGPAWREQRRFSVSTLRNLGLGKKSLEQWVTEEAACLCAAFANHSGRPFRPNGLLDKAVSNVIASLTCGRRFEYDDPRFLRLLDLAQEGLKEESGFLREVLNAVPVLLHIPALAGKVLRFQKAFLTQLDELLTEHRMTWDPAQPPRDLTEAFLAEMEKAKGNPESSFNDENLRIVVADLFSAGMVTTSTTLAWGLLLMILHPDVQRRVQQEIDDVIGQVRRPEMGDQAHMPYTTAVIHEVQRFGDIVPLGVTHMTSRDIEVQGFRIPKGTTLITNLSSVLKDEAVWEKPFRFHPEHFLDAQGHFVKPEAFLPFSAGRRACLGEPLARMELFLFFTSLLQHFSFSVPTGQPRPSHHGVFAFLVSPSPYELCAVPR
Cytochrome P450 2C19 (Homo sapiens), sequence (P33261 whole entry, looked up): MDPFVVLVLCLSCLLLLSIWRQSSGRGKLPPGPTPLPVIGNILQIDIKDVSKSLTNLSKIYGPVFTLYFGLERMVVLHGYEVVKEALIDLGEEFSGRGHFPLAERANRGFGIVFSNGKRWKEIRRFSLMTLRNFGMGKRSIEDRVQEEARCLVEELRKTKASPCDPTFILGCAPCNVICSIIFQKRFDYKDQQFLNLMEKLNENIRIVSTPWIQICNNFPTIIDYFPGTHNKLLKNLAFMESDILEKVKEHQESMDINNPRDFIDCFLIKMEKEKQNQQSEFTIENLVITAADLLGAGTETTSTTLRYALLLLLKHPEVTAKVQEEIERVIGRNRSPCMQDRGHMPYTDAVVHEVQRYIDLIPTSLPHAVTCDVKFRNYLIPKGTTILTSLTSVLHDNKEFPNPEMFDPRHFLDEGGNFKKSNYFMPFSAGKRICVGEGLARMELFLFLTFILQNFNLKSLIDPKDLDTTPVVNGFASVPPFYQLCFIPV

SMILES: CCC1=C2CC[C@H]3C(=O)N(C)C(=O)[C@H]3[C@H]2[C@@]2(C)C(=O)N(CC(=O)OC)C(=O)N2C1=O
- Potency [1]: inactive

SMILES: CO[C@@H]1COC(=O)[C@H](COCc2ccccc2)NC(=O)C/C=C\[C@@H](C)[C@H](OC)COC(=O)[C@@H](C)NC(=O)C/C=C\[C@H]1C
- activity change, positive = activation [1]: -36.6% [at 11.4 µM]

SMILES: CCCC[C@@H]1CN2[C@H](c3ccc(Br)cc3)[C@@H](C)CC[C@H]2C(=O)O1
- activity change, positive = activation [1]: -59.6% [at 11.4 µM]

SMILES: Cc1ccc(S(=O)(=O)N[C@H]2COC(=O)[C@@H](C)COC(=O)[C@H](C)NC(=O)C/C=C\[C@H]2C)cc1
- activity change, positive = activation [1]: -40.2% [at 11.4 µM]

SMILES: C/C(CCN1CCc2nc(-c3ccccc3)c(-c3ccccc3)cc2C1)=N\OC[C@@H](C)[C@H](OCc1ccccc1)C(C)C
- activity change, positive = activation [1]: -51.7% [at 11.4 µM]

SMILES: CCC1=C(OC(=O)N(CC)CC)N2C(=O)OC(=NCCOC)[C@]2(C)[C@H]2C1=CC[C@H]1C(=O)N(C)C(=O)[C@H]12
- Potency [1]: inactive

SMILES: CO[C@H]1COC(=O)[C@H]2CCCN2C(=O)C/C=C\[C@@H](C)[C@H](OC)COC(=O)[C@@H](OCc2ccccc2)/C=C\[C@@H]1C
- activity change, positive = activation [1]: -30.9% [at 11.4 µM]

SMILES: CC[C@@H](c1ccccc1)n1c(=O)n2n(c1=O)[C@H]1[C@H](O)[C@H]3O[C@@H]3/C(=N/OCc3ccccc3)[C@@H]1CC2
- activity change, positive = activation [1]: -33.4% [at 11.4 µM]

SMILES: CO/N=C1/c2cc(OC)ccc2O[C@@H](c2cccc(OC)c2)[C@H]1O
- activity change, positive = activation [1]: -52.8% [at 11.4 µM]

SMILES: COc1ccc(O[C@H]2C=C[C@@H](c3ccccc3)O[C@@H]2CON=C(C)C)cc1
- activity change, positive = activation [1]: -40.2% [at 11.4 µM]

SMILES: N#Cc1ccc(C23CC4(C2)[C@H](CN(CC2CCCCC2)[C@@H]4c2ccccc2)C3c2ccc(Cl)nc2)cc1 (stereo not given in full)
- Potency [1]: inactive

SMILES: COC(=O)c1ccc(C23CC4(C2)[C@H](CN(C)[C@@H]4c2ccccc2)C3c2ccc(C(F)(F)F)cc2)cc1 (stereo not given in full)
- Potency [1]: inactive

SMILES: COc1ccc(OC2C=CC(C#Cc3ccc(C(C)(C)C)cc3)OC2CO)cc1 (stereo not given)
- activity change, positive = activation [1]: -56.3% [at 11.4 µM]
- Potency [2]: inactive

SMILES: C[C@@H]1/C=C\CC(=O)OC[C@H](C)C(=O)N[C@@H](Cc2ccccc2)C(=O)OC1
- activity change, positive = activation [1]: -37.2% [at 11.4 µM]
- Potency [2]: inactive
- Potency [3]: inactive

SMILES: CC(=O)OC[C@@H]1O[C@H](C/C=N\O[C@@H](C)c2cn([C@H](CO)Cc3ccccc3)nn2)C=C[C@@H]1OC(C)=O
- activity change, positive = activation [1]: -51.6% [at 11.4 µM] and -34% [at 11.4 µM]

SMILES: CC(=O)OC[C@H]1O[C@@H](O/N=C(\C)CCN2CCCc3nc(C)c(C)cc32)[C@H](OC(C)=O)[C@@H](OC(C)=O)[C@H]1OC(C)=O
- activity change, positive = activation [1]: -36.5% [at 11.4 µM]
- Potency [2]: 3.16 µM (active)

SMILES: COc1ccc(COC(=O)N/N=C2/C[C@@H](O)[C@@H](O)[C@@H]3[C@H]4C(=O)N(c5ccc(F)cc5F)C(=O)[C@@H]4CC[C@@H]23)cc1
- activity change, positive = activation [1]: -42.8% [at 11.4 µM]

SMILES: CCC1=C2CC[C@H]3C(=O)NC(=O)[C@H]3[C@H]2[C@@]2(Cc3ccccc3)C(=NCC(=O)OC)OC(=O)N2C1=O
- Potency [1]: inactive

SMILES: N#CCC(=O)NC(=O)NCC1CC1
- Potency [1]: inactive

SMILES: O=C(NCCC[N+]1=CC=N[C@H]1c1ccccc1)N1CCCc2nc(-c3ccc(Br)cc3)ccc21
- activity change, positive = activation [1]: -35.8% [at 11.4 µM]
- Potency [2]: 0.0794 µM (active)

SMILES: CCC1=C2CC[C@H]3C(=O)N(c4ccccc4)C(=O)[C@H]3[C@H]2[C@@]2(C)C(=O)N(CC(=O)OC)C(=O)N2C1=O
- Potency [1]: inactive

SMILES: CC(=O)OC[C@H]1O[C@@H](O/N=C(\C)CCN2CCCCc3nc(C)c(C)cc32)[C@H](OC(C)=O)[C@@H](OC(C)=O)[C@H]1OC(C)=O
- activity change, positive = activation [1]: -53.9% [at 11.4 µM]
- Potency [2]: 3.98 µM (active)

SMILES: CO[C@H]1COC(=O)C/C=C\[C@H](C)[C@@H](OC)COC(=O)[C@H](Cc2ccccc2)NC(=O)C/C=C\[C@@H]1C
- activity change, positive = activation [1]: -62.1% [at 11.4 µM]

SMILES: COC(=O)c1ccc(CN2[C@H](C(=O)OC)C[C@@]3(O)[C@H](O)[C@H](O)[C@H](O)C[C@@H]23)cc1
- Potency [1]: inactive

SMILES: CC(=O)OC[C@@H]1O[C@H](C/C=N\O[C@@H](C)CN2CCCCc3nc(C)c(C)cc32)C=C[C@@H]1OC(C)=O
- activity change, positive = activation [1]: -57.2% [at 11.4 µM]
- Potency [2]: 3.16 µM (active)

SMILES: CCc1cc2c(nc1CC)CCN(CC/C(C)=N/O[C@@H](C)CN1CCCc3nc(C)c(C)cc31)C2
- activity change, positive = activation [1]: -50.2% [at 11.4 µM]
- Potency [2]: 3.98 µM (active)

SMILES: COC(=O)c1cccc(C#CC(NP(=O)(c2ccccc2)c2ccccc2)c2ccccc2)c1 (stereo not given)
- Potency [1]: inactive

SMILES: CC(=O)OC[C@H]1O[C@@H](O/N=C(\C)CCN2CCc3nc(-c4ccccc4)c(-c4ccccc4)cc3C2)[C@H](OC(C)=O)[C@@H](OC(C)=O)[C@H]1OC(C)=O
- activity change, positive = activation [1]: -41.6% [at 11.4 µM]
- Potency [2]: 3.16 µM (active)

SMILES: Clc1ccc(C2[C@H]3CN(Cc4ccc(-c5ccccc5)cc4)[C@H](c4ccccc4)C34CC2(c2cccnc2)C4)cn1 (stereo not given in full)
- Potency [1]: inactive

SMILES: COC(=O)C/C=C\[C@@H](C)[C@@H](/C=N\O[C@@H](C)CN1CCCc2nc(C)c(C)cc21)OC
- activity change, positive = activation [1]: -59.1% [at 11.4 µM]

SMILES: COC(=O)C/C=C\[C@@H](C)[C@@H](/C=N\OC[C@@H](O)[C@H]1O[C@H]2OC(C)(C)O[C@H]2[C@@H]1O)OC
- activity change, positive = activation [1]: -43.3% [at 11.4 µM]
- Potency [2]: inactive

SMILES: C/C(CCN1CCc2nc(-c3ccccc3)c(-c3ccccc3)cc2C1)=N\O[C@@H](C)CN1CCCCc2nc(C)c(C)cc21
- activity change, positive = activation [1]: -84.8% [at 11.4 µM]

SMILES: CCC1=C(OC(=O)N(CC)CC)N2C(=O)OC(=NCCOC)[C@]2(Cc2ccccc2)[C@H]2C1=CC[C@H]1C(=O)N(C)C(=O)[C@H]12
- Potency [1]: inactive

SMILES: CCOC(=O)N/N=C1/C[C@@H](O)[C@@H](O)[C@@H]2[C@@H]3C(=O)N(Cc4ccc5c(c4)OCO5)C(=O)[C@H]3CC[C@H]12
- activity change, positive = activation [1]: -58.6% [at 11.4 µM]

SMILES: COC(=O)c1ccc(C23CC4(C2)[C@H](CN(CC2CCCCC2)[C@@H]4c2ccccc2)C3c2ccc(C(F)(F)F)cc2)cc1 (stereo not given in full)
- Potency [1]: inactive

SMILES: COC(=O)[C@@H]1CC[C@H](C)[C@@H](c2ccc(C)cc2)N1C(=O)c1ccc(/C=N\O[C@@H](C)CN2CCCCc3nc(C)c(C)cc32)cc1
- activity change, positive = activation [1]: -36.1% [at 11.4 µM]

SMILES: Nc1cc(=O)[nH]c(=O)n1CC1CC1
- Potency [1]: inactive

SMILES: Clc1ccc(C2[C@H]3CN(CC4CCCCC4)[C@H](c4ccccc4)C34CC2(c2ccccc2)C4)cn1 (stereo not given in full)
- Potency [1]: inactive

SMILES: CC(C)=NO[C@@H](C)CN1CCCCc2nc(C)c(C)cc21
- activity change, positive = activation [1]: -46.4% [at 11.4 µM]
- Potency [2]: 2.51 µM (active)

SMILES: Nc1cc(=O)[nH]c(=O)n1Cc1ccccc1
- Potency [1]: inactive

SMILES: Cc1c(O)c(O)cc2c1oc1c3ccccc3oc(=O)c21
- Potency [1]: inactive

SMILES: CC(C)c1ccccc1S(=O)(=O)c1cc(N)c2ncccc2c1[N+](=O)[O-]
- Potency [1]: inactive

SMILES: CC(C)CO/N=C1/C[C@@H](O)[C@@H](O)[C@@H]2[C@@H]3C(=O)N(Cc4ccc5c(c4)OCO5)C(=O)[C@H]3CC[C@@H]12
- activity change, positive = activation [1]: -50.2% [at 11.4 µM]

SMILES: COC(=O)C/C=C\[C@@H](C)[C@@H](/C=N\O[C@@H](C)c1cn([C@H](CO)Cc2ccccc2)nn1)NS(=O)(=O)c1ccc(C)cc1
- activity change, positive = activation [1]: -101% [at 11.4 µM] and -92.7% [at 11.4 µM]
